Reference: PubChem BioAssay
“And” between values parts separate entries of the source, which are not always exact repeats. Equal values may be shown once. The source made the active and inactive calls.

What was measured:
[1] = compounds binding Alexa647 anti-His antibody – biochemical, small-molecule microarray, 635 nm fluorescence, artefact control for SMM control protein annotation, primary screen (AID 1128); settings: higher = more signal;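 further: score merges feature fluorescence with signal-to-noise for each printed compound spot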
[2] = test system: Human papillomavirus type 1a E7 protein (residues 1-88); assay: HPV1a E7 small-molecule binders, primary screen, biochemical, small-molecule microarray, residues 1-88, 635 nm (AID 1129); settings: small-molecule microarray binding, fluorescence 635 nm; higher = more signal
[3] = biological target: Focal adhesion kinase 1 (Homo sapiens) (UniProt Q05397); assay: PTK2 protein binding on printed compound slides – biochemical, small-molecule microarray, 635/667 nm fluorescence, BSA, DTT, primary screen (AID 1130); settings: 635 nm fluorescence, higher = more signal;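 further: composite of spot emission at 667 nm and signal to noise over triplicate slides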
[4] = test system: Fibrinogen (Alexa647-labelled); assay: Alexa647-fibrinogen binding to printed small molecules – biochemical, small-molecule microarray, 635/667 nm fluorescence, artefact control for SMM control-protein annotation, profiling panel (AID 1131); settings: fibrinogen-A647 binding fluorescence, higher = more signal;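 further: z-score merges 667 nm fluorescence with per-spot signal-to-noise over triplicate slides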
[5] = biological target: Follistatin (Homo sapiens) (UniProt P19883); assay: FST protein binding to printed compounds – biochemical, small-molecule microarray, 635/667 nm fluorescence, primary screen (AID 1132); settings: 635 nm fluorescence, higher = more signal
[6] = biological target: Fibroblast growth factor 2 (Homo sapiens) (UniProt P09038); assay: basic fibroblast growth factor binding to printed compounds – biochemical, small-molecule microarray, 635/667 nm fluorescence, primary screen (AID 1133); settings: FGF2, fluorescence 635/667, higher = more signal
[7] = JC-1 mitochondrial potential readout, lung cancer cells – cell-based, A549, JC-1 fluorescence, basal, 24 h, 100 nL, profiling panel (AID 1138); settings: higher = more signal;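 further: A549 lung adenocarcinoma cells under basal conditions with no added stimulus; test concentration not given here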
Lefty1 = Lefty1 protein binding to printed compounds – biochemical, small-molecule microarray, 635/667 nm fluorescence, primary screen (AID 1139); settings: fluorescence 635/667, higher = more signal
[8] = test system: wheat germ agglutinin (Triticum aestivum), Alexa647-labelled; assay: Alexa647-WGA lectin binding to printed small molecules – biochemical, small-molecule microarray, 635/667 nm fluorescence, artefact control for SMM control-protein annotation, profiling panel (AID 1140); settings: WGA-A647 binding, 635 nm fluorescence, higher = more signal;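 further: score merges 667 nm feature emission with signal to noise over triplicate slides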
[9] = biological target: Luciferin 4-monooxygenase (Photinus pyralis) (UniProt P08659); assay: inhibition of purified Photinus pyralis luciferase – biochemical, luminescence, purified enzyme, 2006 set, primary screen (AID 1141); settings: purified firefly luciferase, SteadyGlo luminescence, 30 min; higher = more signal, called active from +8 up or from −8 down;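 further: cell-free assay with purified firefly luciferase at 100 ng per well in PBS; test concentration not given here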
Sequence of Luciferin 4-monooxygenase (Photinus pyralis) (P08659 whole entry, looked up): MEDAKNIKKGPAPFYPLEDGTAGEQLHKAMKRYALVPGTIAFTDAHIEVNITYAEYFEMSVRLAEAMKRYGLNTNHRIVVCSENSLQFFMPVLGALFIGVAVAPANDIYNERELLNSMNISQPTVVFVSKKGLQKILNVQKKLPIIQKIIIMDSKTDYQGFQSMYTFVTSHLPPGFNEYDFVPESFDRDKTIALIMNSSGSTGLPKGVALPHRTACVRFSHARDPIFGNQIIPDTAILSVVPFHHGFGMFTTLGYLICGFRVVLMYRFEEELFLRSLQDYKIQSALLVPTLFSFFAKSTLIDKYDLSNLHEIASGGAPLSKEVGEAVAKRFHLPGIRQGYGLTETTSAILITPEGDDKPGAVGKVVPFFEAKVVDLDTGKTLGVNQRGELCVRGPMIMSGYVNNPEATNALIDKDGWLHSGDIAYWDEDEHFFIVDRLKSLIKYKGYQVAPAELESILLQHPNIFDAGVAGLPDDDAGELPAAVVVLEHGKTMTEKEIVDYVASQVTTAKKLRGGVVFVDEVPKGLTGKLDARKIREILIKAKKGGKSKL

Sequence of Focal adhesion kinase 1 (Homo sapiens) (Q05397 whole entry, looked up): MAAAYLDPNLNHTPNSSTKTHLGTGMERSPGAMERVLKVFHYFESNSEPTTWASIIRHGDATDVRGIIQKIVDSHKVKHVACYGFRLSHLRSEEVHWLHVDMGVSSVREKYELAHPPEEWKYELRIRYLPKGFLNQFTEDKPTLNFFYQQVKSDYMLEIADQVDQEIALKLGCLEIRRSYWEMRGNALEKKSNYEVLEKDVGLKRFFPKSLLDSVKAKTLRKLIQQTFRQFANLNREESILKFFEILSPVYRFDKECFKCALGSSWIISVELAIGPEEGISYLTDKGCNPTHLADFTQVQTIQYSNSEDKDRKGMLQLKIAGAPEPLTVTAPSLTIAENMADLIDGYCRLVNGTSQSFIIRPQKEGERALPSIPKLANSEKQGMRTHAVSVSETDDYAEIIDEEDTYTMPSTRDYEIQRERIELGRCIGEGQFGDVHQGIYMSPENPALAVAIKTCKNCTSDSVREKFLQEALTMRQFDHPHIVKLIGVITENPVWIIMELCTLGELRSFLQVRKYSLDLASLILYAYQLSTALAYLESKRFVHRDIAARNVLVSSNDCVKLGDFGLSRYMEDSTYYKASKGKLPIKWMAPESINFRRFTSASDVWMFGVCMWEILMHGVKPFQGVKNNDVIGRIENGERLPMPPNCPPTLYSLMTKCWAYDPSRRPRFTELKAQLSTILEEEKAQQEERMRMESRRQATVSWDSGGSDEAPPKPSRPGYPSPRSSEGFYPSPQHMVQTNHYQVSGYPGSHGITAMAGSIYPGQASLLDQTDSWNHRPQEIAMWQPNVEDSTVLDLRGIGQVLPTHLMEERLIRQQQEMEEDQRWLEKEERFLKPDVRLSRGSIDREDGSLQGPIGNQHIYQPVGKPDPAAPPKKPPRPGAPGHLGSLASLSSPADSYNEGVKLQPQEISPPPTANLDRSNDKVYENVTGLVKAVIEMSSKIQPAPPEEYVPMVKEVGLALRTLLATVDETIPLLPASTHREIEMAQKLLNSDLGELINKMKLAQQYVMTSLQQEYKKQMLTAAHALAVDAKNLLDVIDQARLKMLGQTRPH
Sequence of Follistatin (Homo sapiens) (P19883 whole entry, looked up): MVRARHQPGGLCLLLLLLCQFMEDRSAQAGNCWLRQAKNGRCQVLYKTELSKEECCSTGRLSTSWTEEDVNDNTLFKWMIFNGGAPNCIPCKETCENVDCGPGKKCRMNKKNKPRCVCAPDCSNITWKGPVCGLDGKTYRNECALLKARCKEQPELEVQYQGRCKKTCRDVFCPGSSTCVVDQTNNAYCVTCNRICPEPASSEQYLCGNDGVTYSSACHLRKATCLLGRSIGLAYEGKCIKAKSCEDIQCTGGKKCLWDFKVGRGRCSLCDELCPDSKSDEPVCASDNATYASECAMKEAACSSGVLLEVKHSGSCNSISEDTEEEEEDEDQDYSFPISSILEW
Sequence of Fibroblast growth factor 2 (Homo sapiens) (P09038 whole entry, looked up): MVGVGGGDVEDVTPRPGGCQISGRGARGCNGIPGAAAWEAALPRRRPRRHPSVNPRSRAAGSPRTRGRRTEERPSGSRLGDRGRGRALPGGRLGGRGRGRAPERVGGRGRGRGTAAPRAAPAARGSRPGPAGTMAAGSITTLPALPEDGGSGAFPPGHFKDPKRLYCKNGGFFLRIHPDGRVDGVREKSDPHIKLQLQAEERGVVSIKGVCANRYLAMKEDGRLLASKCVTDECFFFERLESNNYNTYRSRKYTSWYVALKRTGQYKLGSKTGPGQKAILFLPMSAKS

Compound	composite z-score [1]	composite z-score [2]	composite z-score [3]	composite z-score [4]	composite z-score [5]	composite z-score [6]	z-score [7]	composite z-score (Lefty1)	composite z-score [8]	z-score [9]
C=CCN(Cc1ccccc1)C(=O)C1N(c2ccc(CCO)cc2)C(=O)C2C(C(=O)O)C3C=CC21O3 (stereo not given)	-1.33 and -0.796	-1.49 and -1.7	0.0389 and -0.704	-0.944 and -1.58	-2 and -2.08	-2.32 and -2.92	-0.571 and -0.775	-2.53 and -1.55	-0.0866 and 1.16	-0.927 (inactive) and -0.283 (inactive)
COC(=O)C1=C(C)N(Cc2ccccc2)C2=C3C(=O)N(C)C(=O)[C@@H]3[C@@](O)(C(=O)OC)C(=O)N2[C@@H]1c1ccccc1	0.21 and -0.0385	0.311 and 0.614	0.128 and 0.276	0.269 and 0.335	0.355 and 0.223	0.55 and 0.24	0.286 and 0.239	-0.0227 and 0.627	0.129 and -0.0358	-0.598 (inactive) and -2.38 (inactive)
C=CCN(C(=O)C(c1cccs1)N(C(=O)/C=C\C(=O)O)c1ccc(CCO)cc1)C(C)(C)C (stereo not given)	0.381 and 2.21	0.07 and 0.0514	0.721 and -0.265	-0.548 and -3.6	-0.985 and -1.66	-1.22 and -1.05	0.428 and 0.741	-1.76 and -2	0.559 and -0.287	-0.928 (inactive) and -0.538 (inactive)
Cc1ccc(S(=O)(=O)N[C@@H]2COC(=O)CC=C[C@@H](C)[C@@H]3C=C[C@H](O)[C@@H](COC(=O)CC=C[C@H]2C)O3)cc1	-0.226 and -0.118	-0.617 and -0.0999	-0.466 and -0.318	-0.656 and 0.267	1.34 and 0.443	1.01 and 0.578	1.78 and -1.7	1.26 and 0.632	-0.113 and -0.0881	-0.92 (inactive) and 1.02 (inactive)
C=CC[C@@H](O)c1ccc(O)c(F)c1	-1.52 and -0.7	-0.762 and -1.07	-0.0427 and -0.9	-0.755 and -1.22	-1.12 and -0.0709	-1.42 and -0.594	-0.933 and 1.15	-1.9 and -0.344	0.106 and -1.3	-0.0615 (inactive) and -1.14 (inactive)
C=CC[C@@H](O)c1ccc(O)c2ccccc12	1.02 and 1.68	0.647 and 1.11	-0.618 and 0.11	0.353 and 0.0525	1.38 and 1.39	1.48 and 1.7	0.388 and -0.59	1.4 and 1.06	0.175 and 0.379	-2.65 (inactive) and -2.18 (inactive)
C#CCN1C(/C=C/c2ccccc2)C(=O)OC[C@H]1c1ccccc1 (stereo not given in full)	0.195 and 0.338	0.455 and 0.0982	0.0124 and 0.142	-0.106 and 0.137	1.28 and 0.768	0.441 and 1.07	-0.411 and -1	0.622 and 0.295	-0.19 and 0.017	-0.415 (inactive) and 0.754 (inactive)
C=CCN(C(=O)C1N(c2ccc(CCO)cc2)C(=O)C2C(C(=O)O)C3C=CC21O3)c1ccc(OC)cc1 (stereo not given)	0.0218 and -0.668	-0.304 and -0.769	0.0134 and -1.17	-0.369 and -1.3	-0.697 and -0.794	-1.24 and -1.75	-0.742 and -0.718	-0.708 and -0.967	0.0183 and -0.967	-0.622 (inactive) and 2.07 (inactive)
CON(C)C(=O)c1nnc2c3ccccc3n(S(=O)(=O)c3ccc(C)cc3)c2n1	0.397 and 0.647	0.836 and 1.11	0.323 and 0.0633	0.88 and 0.578	0.229 and 0.552	0.43 and 1.31	0.551 and 0.105	0.273 and 0.757	0.184 and 0.328	-0.251 (inactive) and -0.0743 (inactive)
COC(=O)C1=C(C)N(Cc2ccccc2)C2=C3C(=O)CCC[C@@H]3[C@@](O)(C(=O)OC)C(=O)N2[C@@H]1c1ccccc1	0.043 and -0.496	0.501 and 0.0093	-0.12 and 0.177	0.335 and -1.14	0.584 and 0.158	0.997 and 0.581	1.22 and 0.728	0.573 and 0.217	0.121 and -1.1	-1.29 (inactive) and -1.47 (inactive)
CC(C)=CCCC(C)=CCON=C1C[C@@H](O)[C@@H](O)[C@@H]2[C@@H]3C(=O)N([C@@H](C)c4ccccc4)C(=O)[C@@H]3CC[C@H]12	0.798	1.01	0.89	0.558	0.676	0.364	0.824	0.581	0.324	-0.677 (inactive)
COC(=O)C1=C(C)N(Cc2ccccc2)[C@]23O[C@](C(=O)OC)(C(=O)N2[C@@H]1c1ccccc1)[C@@H](c1ccccc1)[C@@H]3C(=O)c1ccccc1	-0.148 and -0.112	0.771 and 0.0338	-0.0865 and -0.11	0.502 and -0.435	-0.0105 and 0.958	0.416 and 0.847	0.914 and 0.835	0.0005 and 0.36	0.516 and -0.17	-0.917 (inactive) and -0.717 (inactive)
C[C@@H]1CC[C@H]2C(=O)N3[C@@H](CC[C@@H](C)[C@@H]3c3ccc(-c4ccco4)cc3)C(=O)N2[C@H]1c1ccc(-c2ccco2)cc1	2.61 and 1.86	1.22 and 0.674	1.68 and -0.333	1.01 and 0.912	1.35 and 1.45	0.882 and 1.36	-0.764 and -0.575	1.24 and 1.32	1.22 and 1.11	-2.93 (inactive) and -6.15 (inactive)
CN1C(=O)C2CC=C([C@H]3Oc4ccccc4S(=O)(=O)N4CCC[C@@H]34)CC2C1=O (stereo not given in full)	0.009 and -0.183	-0.984 and -0.409	0.285 and 0.14	0.0887 and -1.25	-0.375 and -0.417	-0.19 and -0.132	-0.719 and -0.239	-0.499 and 0.192	-0.213 and -1.39	0.156 (inactive) and 0.737 (inactive)
CO[C@@H]1COC(=O)[C@H](Cc2ccccc2)NC(=O)CC=C[C@@H](C)[C@H](OC)COC(=O)[C@@H](C)NC(=O)CC=C[C@H]1C	0.106 and 0.0473	-0.184 and -0.37	-0.129 and 0.183	-0.116 and -0.231	1.32 and 1.18	1.58 and 1.35	1.24 and 0.944	1.54 and 1.35	-0.714 and -0.807	-0.554 (inactive) and -1.49 (inactive)
CC(C)=NOC[C@@H](O)COCc1ccco1	1.27	-1.73	-0.395	-1.83	0.112	0.782	0.354	-0.181	-0.988	-1.28 (inactive)
